Measured values taken from ChEMBL document CHEMBL2218924, “A broad activity screen in support of a chemogenomic map for kinase signalling research and drug discovery” (Biochem J, 2013).

What was measured:
[1] = target: Death-associated protein kinase 1 (Homo sapiens) (UniProt P53355); conditions: at 10 µM
[2] = target: Death-associated protein kinase 2 (Homo sapiens) (UniProt Q9UIK4); conditions: at 1 µM
[3] = target: Death-associated protein kinase 2 (Homo sapiens) (UniProt Q9UIK4); conditions: at 10 µM
[4] = target: T1, Serine/threonine-protein kinase DCLK2 (Homo sapiens) (UniProt Q8N568); conditions: at 1 µM
T1 sequence (whole entry): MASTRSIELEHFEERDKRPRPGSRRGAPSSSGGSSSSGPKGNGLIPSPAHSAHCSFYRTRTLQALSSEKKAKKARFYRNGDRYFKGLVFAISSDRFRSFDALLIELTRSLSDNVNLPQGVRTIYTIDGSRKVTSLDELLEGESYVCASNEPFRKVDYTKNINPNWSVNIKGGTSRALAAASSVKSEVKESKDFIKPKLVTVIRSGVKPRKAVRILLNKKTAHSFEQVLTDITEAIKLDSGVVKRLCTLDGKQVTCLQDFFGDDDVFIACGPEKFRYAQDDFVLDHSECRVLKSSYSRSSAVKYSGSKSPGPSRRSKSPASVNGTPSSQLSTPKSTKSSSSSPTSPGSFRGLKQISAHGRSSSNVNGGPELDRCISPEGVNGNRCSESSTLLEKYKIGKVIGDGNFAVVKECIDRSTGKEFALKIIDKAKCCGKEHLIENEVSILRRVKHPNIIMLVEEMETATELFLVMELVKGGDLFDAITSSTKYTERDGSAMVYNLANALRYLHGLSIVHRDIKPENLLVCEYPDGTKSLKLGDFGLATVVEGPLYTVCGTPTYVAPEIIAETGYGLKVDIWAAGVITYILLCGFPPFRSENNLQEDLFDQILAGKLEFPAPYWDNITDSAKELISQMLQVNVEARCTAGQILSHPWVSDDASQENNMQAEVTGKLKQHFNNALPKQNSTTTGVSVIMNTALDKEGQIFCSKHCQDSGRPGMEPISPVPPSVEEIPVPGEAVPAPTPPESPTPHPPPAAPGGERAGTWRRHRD

[5] = target: T1, Serine/threonine-protein kinase DCLK2 (Homo sapiens); conditions: at 10 µM
[6] = target: T2, Discoidin domain-containing receptor 2 (Homo sapiens) (UniProt Q16832); conditions: at 1 µM
T2 sequence (whole entry): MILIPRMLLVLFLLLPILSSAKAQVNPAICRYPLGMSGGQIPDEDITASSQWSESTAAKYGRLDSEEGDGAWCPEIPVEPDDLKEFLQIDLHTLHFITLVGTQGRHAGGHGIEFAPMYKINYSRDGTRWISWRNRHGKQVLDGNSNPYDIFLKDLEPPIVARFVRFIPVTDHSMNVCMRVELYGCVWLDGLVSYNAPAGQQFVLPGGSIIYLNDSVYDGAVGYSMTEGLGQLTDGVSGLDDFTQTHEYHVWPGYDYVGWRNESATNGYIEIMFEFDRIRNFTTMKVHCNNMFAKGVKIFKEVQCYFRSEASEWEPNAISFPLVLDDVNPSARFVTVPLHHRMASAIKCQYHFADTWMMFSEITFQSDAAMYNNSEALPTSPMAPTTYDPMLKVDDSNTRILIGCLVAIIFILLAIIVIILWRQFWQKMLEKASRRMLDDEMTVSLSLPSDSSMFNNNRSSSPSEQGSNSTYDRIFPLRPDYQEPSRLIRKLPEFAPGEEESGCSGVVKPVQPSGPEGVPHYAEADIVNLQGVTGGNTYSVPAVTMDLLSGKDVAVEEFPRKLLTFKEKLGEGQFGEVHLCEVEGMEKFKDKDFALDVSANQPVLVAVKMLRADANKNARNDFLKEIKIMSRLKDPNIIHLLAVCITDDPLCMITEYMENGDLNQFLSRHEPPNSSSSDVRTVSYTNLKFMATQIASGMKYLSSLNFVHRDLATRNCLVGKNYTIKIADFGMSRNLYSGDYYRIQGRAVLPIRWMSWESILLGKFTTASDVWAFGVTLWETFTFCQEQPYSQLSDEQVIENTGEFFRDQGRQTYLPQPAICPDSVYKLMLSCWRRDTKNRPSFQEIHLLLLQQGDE

[7] = target: T2, Discoidin domain-containing receptor 2 (Homo sapiens); conditions: at 10 µM
[8] = target: T3, Myotonin-protein kinase (Homo sapiens) (UniProt Q09013); conditions: at 1 µM
T3 sequence (whole entry): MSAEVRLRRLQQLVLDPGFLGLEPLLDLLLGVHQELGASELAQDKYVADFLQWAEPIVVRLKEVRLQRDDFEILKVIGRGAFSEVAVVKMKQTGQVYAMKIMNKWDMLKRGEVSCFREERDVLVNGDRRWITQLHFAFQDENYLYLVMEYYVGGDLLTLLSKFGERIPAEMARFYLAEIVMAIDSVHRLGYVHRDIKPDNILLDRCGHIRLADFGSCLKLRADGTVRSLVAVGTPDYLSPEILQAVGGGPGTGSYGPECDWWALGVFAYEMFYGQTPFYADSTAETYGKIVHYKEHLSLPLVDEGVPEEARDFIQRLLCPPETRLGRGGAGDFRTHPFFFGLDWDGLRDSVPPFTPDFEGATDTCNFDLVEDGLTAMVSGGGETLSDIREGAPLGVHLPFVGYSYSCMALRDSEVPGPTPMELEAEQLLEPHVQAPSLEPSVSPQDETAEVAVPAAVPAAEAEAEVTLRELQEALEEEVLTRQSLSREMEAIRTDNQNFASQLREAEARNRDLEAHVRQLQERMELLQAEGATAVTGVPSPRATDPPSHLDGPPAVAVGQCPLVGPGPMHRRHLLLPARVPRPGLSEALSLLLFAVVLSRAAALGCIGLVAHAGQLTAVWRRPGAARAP

[9] = target: T3, Myotonin-protein kinase (Homo sapiens); conditions: at 10 µM
[10] = target: T4, Serine/threonine-protein kinase 17A (Homo sapiens) (UniProt Q9UEE5); conditions: at 1 µM
T4 sequence (whole entry): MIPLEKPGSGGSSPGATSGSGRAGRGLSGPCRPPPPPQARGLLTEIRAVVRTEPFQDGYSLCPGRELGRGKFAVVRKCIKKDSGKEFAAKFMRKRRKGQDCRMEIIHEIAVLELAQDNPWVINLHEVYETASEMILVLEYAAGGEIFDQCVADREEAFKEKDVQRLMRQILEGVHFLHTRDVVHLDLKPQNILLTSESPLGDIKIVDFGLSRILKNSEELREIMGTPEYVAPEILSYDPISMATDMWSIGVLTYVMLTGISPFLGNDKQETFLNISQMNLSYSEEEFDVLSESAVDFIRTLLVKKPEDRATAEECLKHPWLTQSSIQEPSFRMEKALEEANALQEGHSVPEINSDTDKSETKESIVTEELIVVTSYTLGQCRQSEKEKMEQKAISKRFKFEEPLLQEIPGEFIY

Sequence of Death-associated protein kinase 1 (Homo sapiens) (P53355 whole entry, looked up): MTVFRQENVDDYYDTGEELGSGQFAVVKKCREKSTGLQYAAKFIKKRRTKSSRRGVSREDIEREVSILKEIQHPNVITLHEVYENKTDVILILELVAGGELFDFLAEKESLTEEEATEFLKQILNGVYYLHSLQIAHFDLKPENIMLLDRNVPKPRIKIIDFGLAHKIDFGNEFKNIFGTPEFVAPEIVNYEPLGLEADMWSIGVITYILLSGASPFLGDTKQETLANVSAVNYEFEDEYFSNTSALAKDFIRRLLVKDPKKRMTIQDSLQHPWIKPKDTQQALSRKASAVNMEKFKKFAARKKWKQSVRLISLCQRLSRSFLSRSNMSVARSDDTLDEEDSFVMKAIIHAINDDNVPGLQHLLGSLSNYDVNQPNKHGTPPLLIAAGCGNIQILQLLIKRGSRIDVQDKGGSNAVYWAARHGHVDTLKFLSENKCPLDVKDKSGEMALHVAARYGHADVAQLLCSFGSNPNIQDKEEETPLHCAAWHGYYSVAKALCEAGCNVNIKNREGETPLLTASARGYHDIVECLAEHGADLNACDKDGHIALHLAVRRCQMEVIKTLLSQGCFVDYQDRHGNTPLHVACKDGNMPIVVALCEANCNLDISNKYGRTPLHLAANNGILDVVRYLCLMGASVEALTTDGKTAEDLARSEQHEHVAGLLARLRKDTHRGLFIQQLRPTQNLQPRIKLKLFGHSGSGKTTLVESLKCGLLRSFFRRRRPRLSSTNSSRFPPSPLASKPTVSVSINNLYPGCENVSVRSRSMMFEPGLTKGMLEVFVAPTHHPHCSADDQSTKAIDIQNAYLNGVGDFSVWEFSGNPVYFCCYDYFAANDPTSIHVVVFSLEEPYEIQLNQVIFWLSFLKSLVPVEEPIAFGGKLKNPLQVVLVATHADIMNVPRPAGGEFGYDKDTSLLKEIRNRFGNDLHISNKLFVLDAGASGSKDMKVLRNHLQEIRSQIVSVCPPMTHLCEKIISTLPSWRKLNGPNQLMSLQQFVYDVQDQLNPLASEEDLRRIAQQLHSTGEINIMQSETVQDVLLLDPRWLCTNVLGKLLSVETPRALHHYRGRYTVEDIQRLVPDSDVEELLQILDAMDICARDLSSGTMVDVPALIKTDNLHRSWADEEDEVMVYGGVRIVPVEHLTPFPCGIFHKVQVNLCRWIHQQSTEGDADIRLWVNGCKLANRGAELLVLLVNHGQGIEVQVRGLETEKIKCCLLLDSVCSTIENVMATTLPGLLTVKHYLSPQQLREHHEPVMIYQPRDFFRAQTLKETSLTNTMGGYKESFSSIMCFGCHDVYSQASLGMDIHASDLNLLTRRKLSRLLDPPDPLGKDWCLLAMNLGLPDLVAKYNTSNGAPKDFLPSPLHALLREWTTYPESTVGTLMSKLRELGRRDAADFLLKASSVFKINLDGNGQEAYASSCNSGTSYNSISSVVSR
Sequence of Death-associated protein kinase 2 (Homo sapiens) (Q9UIK4 whole entry, looked up): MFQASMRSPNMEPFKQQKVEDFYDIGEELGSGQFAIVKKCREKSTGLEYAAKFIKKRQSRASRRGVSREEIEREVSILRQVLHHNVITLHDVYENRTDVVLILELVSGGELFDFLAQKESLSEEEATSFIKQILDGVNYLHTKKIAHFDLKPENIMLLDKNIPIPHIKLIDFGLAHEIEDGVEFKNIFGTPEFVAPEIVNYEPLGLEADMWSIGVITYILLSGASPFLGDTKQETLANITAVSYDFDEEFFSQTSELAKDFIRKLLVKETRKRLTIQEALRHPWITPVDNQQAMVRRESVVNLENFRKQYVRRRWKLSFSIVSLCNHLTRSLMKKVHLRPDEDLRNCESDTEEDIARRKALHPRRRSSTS

Row | SMILES | residual activity [1] | residual activity [2] | residual activity [3] | residual activity [4] | residual activity [5] | residual activity [6] | residual activity [7] | residual activity [8] | residual activity [9] | residual activity [10]
1 | CC(=O)O/N=C1\C(=C2\C(=O)Nc3cc(Br)ccc32)Nc2ccccc21 | 84% | 86% | 65% | 107% | 94% | 91% | 71% | 106% | 89% | 63%
2 | O=C1NC(=O)/C(=C\c2ccc3nccnc3c2)S1 | 78% | 68% | 27% | 73% | 71% | 109% | 101% | 114% | 122% | 63%
3 | O=C1Nc2ccccc2/C1=C1/Nc2ccccc2/C1=N\OCCC(O)CO (centres undefined) | 43% | 49% | 12% | 99% | 35% | 76% | 46% | 115% | 69% | 5%
4 | CC#CC(=O)Nc1cc2c(Nc3ccc(F)c(Cl)c3)ncnc2cn1 | 90% | 88% | 104% | 77% | 96% | 96% | 93% | 113% | 115% | 105%
5 | CN(C)c1ccc(/C=C2\C(=O)Nc3ccccc32)cc1 | 80% | 102% | 88% | 88% | 101% | 104% | 99% | 111% | 130% | 25%
6 | C[C@@H](N)[C@H]1CC[C@H](C(=O)Nc2ccncc2)CC1 | 104% | 88% | 85% | 110% | 87% | 108% | 105% | 95% | 95% | 70%
7 | Cc1ccc(S(=O)(=O)/C=C/C#N)cc1 | 87% | 104% | 105% | 125% | 99% | 98% | 100% | 125% | 100% | 105%
8 | Ic1cccc(CSc2nnc(-c3ccncc3)o2)c1 | 76% | 96% | 100% | 100% | 97% | 86% | 82% | 82% | 81% | 100%
9 | NC(=O)c1ccc2[nH]c(-c3ccc(Oc4ccc(Cl)cc4)cc3)nc2c1 | 98% | 101% | 102% | 111% | 182% | 98% | 102% | 107% | 83% | 58%
10 | COc1ccc(OC)c2c(=S)c3ccccc3[nH]c12 | 93% | 106% | 95% | 101% | 67% | 99% | 103% | 120% | 87% | 94%
11 | Oc1ccc(-c2nc(-c3ccc(F)cc3)c(-c3ccncc3)[nH]2)cc1 | 76% | 110% | 97% | 113% | 76% | 69% | 20% | 112% | 88% | 
12 | COc1cc2ncnc(N3CCN(C(=O)Nc4ccc(Oc5ccccc5)cc4)CC3)c2cc1OC | 102% | 93% | 112% | 98% | 242% | 106% | 117% | 115% | 142% | 120%
13 | CCOc1cc2ncnc(Nc3cccc(Br)c3)c2cc1OCC | 85% | 105% | 102% | 84% | 66% | 93% | 66% | 109% | 135% | 113%
14 | CCN(CC)CCCCN1c2ccccc2Oc2ccc(Cl)cc21 | 99% | 111% | 109% | 96% | 104% | 115% | 90% | 120% | 136% | 124%
15 | Oc1n[nH]c2nnc(-c3c(-c4ccccc4)nn4ccccc34)cc12 | 39% | 62% | 43% | 85% | 92% | 92% | 95% | 69% | 83% | 78%
16 | O=C1Nc2cc(Br)ccc2/C1=C1/Nc2ccccc2/C1=N\O | 46% | 50% | 26% | 89% | 76% | 74% | 37% | 110% | 84% | 8%
